PubChem BioAssay AID504594 (Broad Institute, 2011)
The campaign covered roughly 2,000 compounds. Fewer than 10 were called active. A selection follows. Unmarked numbers belong to inactive results.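 The calls were made as follows: active = growth inhibition of at least 75% in every replicate, which also brings the mean inhibition to 75% or more; inconclusive = mean inhibition 75% or more but some replicate under 75%; inactive = the rest.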

Assay: growth inhibition of PfHsp90-dependent yeast, primary screen, antimalarial PfHsp90 inhibitor project, S. cerevisiae, BacTiter-Glo luminescence (AID 504594);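 also: 0% = DMSO neutral control wells and 100% = 20 µM radicicol control wells; higher value means stronger growth inhibition because the sign is flipped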
Conditions: S. cerevisiae expressing PfHsp90, BacTiter-Glo growth, 48 h; at 9.4 µM; stronger effect = higher value

| Compound | growth inhibition |
| --- | --- |
| Cn1c(O)c(C=NCCc2c[nH]c3ccccc23)c(=O)n(C)c1=O | -4.75% |
| c1ccc(Cn2ccnc2)cc1 | -14.6% |
| CN1CCN(C(=O)OC2c3nccnc3C(=O)N2c2ccc(Cl)cn2)CC1 (stereo not given) | 6.28% |
| O=S(=O)(c1ccc(F)cc1)N1CCCCC1c1cccnc1 (stereo not given) | -1.69% |
| O=C1NC(=O)C2(Cc3ccccc3N3CCCC32)C(=O)N1c1ccc(Cl)cc1 (stereo not given) | -0.293% |
| COc1cc2c3cc1Oc1cc(ccc1O)C[C@@H]1c4c(cc(OC)c(O)c4Oc4ccc(cc4)C[C@H]3N(C)CC2)CCN1C | -1.85% |
| Clc1ccc(CSC(Cn2ccnc2)c2ccc(Cl)cc2Cl)cc1 (stereo not given) | 95% (active) |
| CCOc1ccc(N2C(=O)NC(=O)/C(=C\c3cc(OC)c(OC)cc3[N+](=O)[O-])C2=O)cc1 | -0.939% |
| C[N+]1(C)CCN(c2ccccc2)CC1 | 4.14% |
| CC(C)(C)C(O)C(Oc1ccc(Cl)cc1)n1cncn1 (stereo not given) | 96.5% (active) |
